The campaign covered roughly 48,000 compounds. About 13,000 (27%) showed an effect of 50% or more. The list shows a part of the results.

For the test, the system named is Wolbachia pipientis. The experiment in a line: Anti-Wolbachia Cell-Based Screen. The format is functional. Also on record: scale not given: in the data most compounds retested in dose-response had high values. Conditions: 5 µM.
Regarding `COc1cccc(OCC2CCCN(C(=O)c3cnc(C)nc3O)C2)c1` (stereo not drawn), the “Percent Effect” value is -22.18%.
With `Cc1ccc(NC2CCN(C(=O)CCCc3ccccn3)CC2)nn1`, the “Percent Effect” value is given as 17.2%.
As for `COc1ccc(C)cc1C1(CNc2cncc(Cl)n2)CCOCC1`, the figure is -4.03%; as for `CCC1CN(CC(=O)Nc2sccc2C#N)CCO1` (stereo not drawn), -10.74%; as for `CN(C)C(=O)N1CCn2c(Cn3cccn3)cnc2C1`, -38.04%.
The same measure for `CCn1nc2c(cc1=O)CN(CC(=O)Nc1nncs1)CC2`: 94.86%.
In the case of `Cc1ccc(-n2ccnc2)c(C(=O)NCCOCC2CCCO2)c1` (stereo not drawn), the “Percent Effect” value worked out at 2.009%.
As for `Cc1cc(C(=O)N2CCc3nnc(N)cc3C2)c(C)n1-c1cccnc1`, the “Percent Effect” value was determined as -7.22%.
On to `CNS(=O)(=O)c1cccc(C(C)NCc2nccn2C(C)C)c1` (stereo not drawn), for which the “Percent Effect” value is -13.68%.
Take `Cc1nc(N2CCCN(C(=O)c3ccsc3)CC2)c2cnn(C)c2n1`: the “Percent Effect” value is recorded as 93.06%.
As for `O=C(O)C(F)(F)F.c1nc2c(c(NC3CCC3)n1)CCNCC2`, the figure is -15.15%.
As for `FC(F)(F)C1CN(c2nc(-c3ccccc3)no2)CCO1` (stereo not drawn), the figure is 1.85%; as for `CN1CC(=O)N(c2ccccc2)CC12CCN(C(=O)c1ccnnc1)C2.O=C(O)C(F)(F)F` (stereo not drawn), 94.6%; as for `Cc1nc(C2CCN(S(=O)(=O)c3ccc4c(c3)CCC4)CC2)n[nH]1`, -1.341%.
As for `O=C(Nc1ccc(I)cc1C(=O)NCCN1CCOCC1)c1ccco1`, the figure is 13.86%; as for `CCOCCCNc1nc(CS(=O)(=O)c2ccccc2)cs1`, -0.3734%; as for `CC(C)[C@H]1CN(C2Cc3ccccc3C2)C[C@@H]1NS(=O)(=O)N(C)C`, -3.523%.
`N[C@@H]1c2ccccc2C2(CCN(C(=O)c3ccc(=O)[nH]c3)CC2)[C@H]1O`: the “Percent Effect” value was 2.656%.
The same measure for `Cc1nc2c(c(=O)[nH]1)CCN(C(=O)c1cccc3nccnc13)C2`: 104.9%.
As to `O=C(Nc1ccnc(OC2CCOC2)c1)c1cc(F)ccc1F` (stereo not drawn), the “Percent Effect” value is listed as -0.1893%.
As for `N#CC(Sc1nnnn1C1CCOCC1)C1CCCCC1` (stereo not drawn), the figure is 11.61%; as for `O=C(NCc1cccc(F)c1F)c1cc(CN2CCCC(O)C2)on1` (stereo not drawn), -4.232%; as for `COc1ccc2c(C)c(C(=O)NC3CCOCC3)oc2c1`, -11.52%.
As for `CCCn1c(C)cc(C(=O)CN2C(=O)c3ccccc3CS2(=O)=O)c1C`, the figure is -1.519%; as for `Cc1nc(C(=O)N2CCN(c3ccc(Cl)c(Cl)c3)CC2)cs1`, 99.9%.
As for `Cc1ccc(N2CCCC(NCc3cc(C)on3)C2)nn1` (stereo not drawn), the figure is 114.3%; as for `Cc1cc(C[C@@H]2CCC[C@H]2NCc2ccccc2F)on1.O=C(O)CC(O)(CC(=O)O)C(=O)O`, 109.7%.
`c1ccc(Cc2noc(-c3ccc(NCC4COCCO4)nc3)n2)cc1` (stereo not drawn): the “Percent Effect” value turned out to be 114.1%.
The same measure for `CCC(C(=O)NC1CCCCC1)n1cccc(OC)c1=O` (stereo not drawn): -2.043%; for `COCCn1cnc(-c2nc(C(=O)N3CCOCC3)c3ccccn23)c1`: -9.685%.
The same measure for `COc1ccc(NC(=O)N2CCC(CSC)C2)cc1C` (stereo not drawn): -50.59%.
As for `Cc1cccc(C(=O)NCCNS(=O)(=O)c2cccs2)c1C`, the figure is -10.16%; as for `Cc1ncccc1Oc1nccnc1C1CCCN(C(C)C)C1` (stereo not drawn), 134.2%.
Take `Cc1cccc(O[C@H]2COCCN(C3CCC3)C2)n1`: the “Percent Effect” value was 0.8237%.
For `CCc1nccn1C1CCCN(C(=O)c2ccn(C)c(=O)c2)C1` (stereo not drawn), the “Percent Effect” value is reported as -5.694%.
As for `O=C(c1cncc(Br)c1)N1CCC(O)(Cn2ccc3ccncc32)CC1`, the figure is -1.363%; as for `Cc1nn(C)cc1-c1ccnc(N(C)Cc2ccc(F)cc2)n1`, 21.27%; as for `CO[C@H]1CN(Cc2nc3ccccc3n2C)C[C@@]12CCCO2`, 116%.
As for `CCc1ncncc1C(=O)NCCNC(=O)c1ccc(C)c(F)c1`, the figure is 24%; as for `CCOCc1cnc2n1CCN(C(=O)Cc1ccccn1)C2C.O=C(O)C(F)(F)F` (stereo not drawn), -0.9872%.
The same measure for `COC(=O)c1ccc(Cl)c(S(=O)(=O)Nc2ccc(F)c(C(N)=O)c2)c1`: -0.6488%; for `CNC(=O)C1CCCN(C(=O)c2ccccc2-n2cc(CN)cn2)C1` (stereo not drawn): 111.9%; for `CCCc1cncnc1N1CCC(NCc2cc3ccccc3[nH]2)CC1`: -18.7%.
For the molecule `COC(=O)N1CCC(Nc2cccc(F)c2C(C)=O)CC1`, the “Percent Effect” value was 7.066%.
The same measure for `COc1ccc2[nH]cc(-c3ccnc(NC4CCCC4)n3)c2c1`: 98.2%; for `CCS(=O)(=O)c1ncc(CN(C)Cc2ccc(C)o2)n1CCOC`: -4.34%; for `O=C(c1ccn[nH]1)N1CCCC(n2cncn2)C1` (stereo not drawn): 8.656%.
The same measure for `COCCOc1ccc(S(=O)(=O)Nc2cccc(O)c2F)cc1C`: -10.79%.
The same measure for `O=C(NCCc1ccccn1)N1CCSC2(CCCCC2)C1`: 2.458%; for `CC(C)c1cc(C(=O)NCC2(C(N)=O)CCOCC2)nn1C(C)(C)C`: -12.39%.
For `Cc1nc(C)n(CC2CCCN(CCOc3cccc(F)c3)C2)n1` (stereo not drawn), the “Percent Effect” value was 75.5%.
The same measure for `Nc1nc2c(c(N3CCCC3)n1)CCN(Cc1ccccn1)CC2`: 7.613%; for `O=C1CC(NCc2ccncc2)CN1CCc1cccc(Cl)c1` (stereo not drawn): 73.7%.
As for `O=C(O)C(F)(F)F.O=C(O)C(F)(F)F.O=S(=O)(NCC1OCCc2cn(Cc3ccccn3)nc21)C1CC1` (stereo not drawn), the figure is 3.652%.
As for `COc1ccc(-n2ccnc2-c2cnc(C(C)C)nc2)cc1C(=O)O`, the figure is -1.473%; as for `Cc1c(Cl)cccc1NC(=O)Cn1cc(C(=O)O)ccc1=O`, 1.545%.
Consider `O=C(O)C(F)(F)F.O=C(c1ccco1)N1C[C@@H]2CCN(c3cccnc3)C[C@@H]2C1`, for which the “Percent Effect” value amounted to 15.12%.
As for `Nc1c(N2CCCCC2)ncnc1N1CCOCC1`, the figure is 114.1%.
As for `Cc1cc(C(=O)N[C@H]2CC[C@@]3(CCC(=O)N3CC3CC3)CC2)no1`, the figure is -41.45%.
The same measure for `F[C@@H]1CN(CC2CCCCC2)C[C@@H]1OCc1nc2ccccc2o1`: -16.46%; for `COc1ncccc1NC(=O)N(Cc1ccco1)C1CC1`: 106.8%; for `COCC1c2nnn(CC3CC3)c2CCN1C(=O)c1cccc(F)c1` (stereo not drawn): -7.214%.
With `COc1ccccc1CN(C)c1nccc(-c2cn(C)nc2C)n1`, the “Percent Effect” value came to -7.113%.
As for `N#Cc1ncn(CCS(=O)(=O)c2ccccc2)n1`, the figure is 11.97%; as for `O=c1n(CCNCc2cccc3ccccc23)nc2ccccn12`, 89.88%.
As for `CCn1nnc2cc(C(=O)N3CCCC3Cn3cc(C)cn3)ccc21` (stereo not drawn), the figure is -10.21%.
For `O=C(CCNC(=O)c1ccccc1N1CCOCC1)NC1CCCC1`, the “Percent Effect” value is reported as 3.858%.
The same measure for `CCC(=O)N1CCC(c2nc(N3CCOCC3)ncc2S(C)(=O)=O)CC1`: 98.3%; for `Cc1ncsc1CCN(C)C(=O)CN1C(=O)OC[C@@H]1c1ccccc1`: -3.352%; for `OCCc1cc(CC2(NCc3ccncc3)COC2)no1`: 9.116%.
As for `CCN(CC1CCOC1)C(=O)c1ccccc1S(=O)(=O)CC` (stereo not drawn), the figure is 111.1%; as for `Cc1ccc(Oc2ccc(NC(=O)NCC3CCOC3)cn2)cc1C` (stereo not drawn), -4.291%; as for `Cc1cccc(C(=O)N2CCSCC2)c1NC(=O)c1cccnc1`, -13.65%.
The same measure for `Cc1cnc(CC2COCCN(Cc3nccn3C)C2)cn1` (stereo not drawn): 117.2%.
For `CCN(CC)S(=O)(=O)c1ccc2c(c1)N(Cc1ccncc1)C(=O)CS2`, the “Percent Effect” value was found to be 122%.
As for `COc1cccc(NC(=O)N(CCC(F)(F)F)C[C@H](O)CO)c1`, the figure is -14.76%.
As to `CSCC(=O)N1CCCC1c1noc(C2CC2)n1` (stereo not drawn), the “Percent Effect” value was 7.079%.
The same measure for `CCC[C@H]1CN(Cc2ccc(N(C)C)nc2)C[C@@H]1NC(=O)CCOC`: -4.276%.
As for `COc1ccc2c(c1)CCCN2C(=O)CN1CCOC(CN(C)C)C1` (stereo not drawn), the figure is 3.019%; as for `CC(C)CC(NC(=O)c1ccco1)c1nnc2ccccn12` (stereo not drawn), 109.4%.
The same measure for `Cc1nn(C)c(C)c1CNCc1cccnc1N1CCOCC1`: 117.5%; for `O=C(COC1CCCCC1)Nc1ccn(Cc2ccccn2)n1`: -1.457%.
As for `OCCOCCN1CCCC1c1nc2cc(F)ccc2[nH]1` (stereo not drawn), the “Percent Effect” value is recorded as -0.6121%.
As for `NC(=O)C1CCCN(Cc2ccc(C(=O)Nc3cnns3)cc2)C1` (stereo not drawn), the figure is 103.7%; as for `Cc1cccc(-c2c[nH]c(C3CCCN3C(=O)Cn3cc(C)cn3)n2)c1` (stereo not drawn), -5.472%; as for `Cc1ccc(CN(Cc2ccccn2)C(=O)CCC2CCCN(C)C2)s1` (stereo not drawn), -9.083%.
As for `O=C(O)CSc1nnc(-c2cn[nH]c2)n1-c1ccccc1Cl`, the figure is -15.15%.
For the molecule `Cc1cc(-c2cnn(CCNC(=O)c3snnc3C)c2C2CC2)on1`, the “Percent Effect” value was determined as 141.4%.
`CNC(=O)N1CCN(C(=O)C(C)C)CC2(CC(=O)N(C)C2)C1` (stereo not drawn): the “Percent Effect” value is given as -13.05%.
As for `CC(C)C(=O)N1CCCC12CCN(C(=O)c1ccno1)C2` (stereo not drawn), the figure is -2.946%.
As for `Cc1ccc(N2CCCc3sc(C(=O)NCCC#N)nc32)nn1.O=C(O)C(F)(F)F`, the figure is -4.317%; as for `CN(Cc1ccco1)Cc1ccccc1CNC(=O)c1cc[nH]n1`, -6.684%.
Regarding `Cc1nc(CCNC(=O)NC2CCN(c3ncccn3)CC2)cs1`, the “Percent Effect” value is recorded as 9.255%.
The same measure for `COc1ccccc1CC1CCCN(C(=O)c2nccnc2N)C1` (stereo not drawn): 7.342%; for `CCc1nc2n(n1)CCCC2NC(=O)Nc1cc(OC)ccc1C` (stereo not drawn): 24.05%; for `CCc1cnc(N2C[C@H]3C[C@H](C(=O)NC)[C@@H](C2)O3)nc1`: 2.577%.
As for `Cc1nc(-c2ccc(CNS(=O)(=O)N(C)C)cc2)ccc1C(N)=O`, the figure is 115%.
As for `NC(=O)c1cnc(NC2CCN(C(=O)C3CC3)CC2)c(Cl)c1`, the figure is 4.189%.
Take `COc1cnc(CN2CC(=O)N(c3ccc(C)cc3)CC2C)cc1O` (stereo not drawn): the “Percent Effect” value was 8.35%.
For the molecule `c1ccc2sc(CN3CCOC(Cn4cccn4)C3)nc2c1` (stereo not drawn), the “Percent Effect” value is recorded as 18.8%.
As for `CCOC(=O)CC1CCCCN1C(=O)c1cc(C)on1` (stereo not drawn), the figure is 7.011%; as for `Cc1ccc(N2CCC3(CCN(C(N)=O)CC3)CC2)nn1`, 5.421%.
Consider `CN1CC[C@H](c2nnc(Cc3c[nH]c4ccccc34)o2)C1`, for which the “Percent Effect” value is -2.7%.
The same measure for `CCn1cnnc1CCNC(=O)CCNC(=O)c1ccccc1F`: 3.625%; for `NC(=O)C1CCN(C(=O)Cc2cnc(-c3c(Cl)cccc3Cl)s2)CC1`: 112.4%; for `CC(C(=O)NCc1ccc(N2CCCCC2)nc1)n1cncn1` (stereo not drawn): 91.32%.
The same measure for `CC1N(C)C(=O)COC12CCN(C(=O)CCc1ccccc1)CC2` (stereo not drawn): 0.4061%; for `O=C1CC(c2ncc(-c3ccc4c(c3)OCCO4)[nH]2)CN1C1CCCC1` (stereo not drawn): 12.43%; for `CCOCC1CCN(C(=O)Nc2ccc3c(c2)CCCO3)C1` (stereo not drawn): -8.757%.
The same measure for `Cc1cccc(-c2ccc(C(=O)NCCN3CCOCC3)c(=O)[nH]2)c1`: 3.561%; for `CCCc1cc(NC(=O)c2ccc(Cl)c(N3CCNC3=O)c2)n[nH]1`: 5.533%.
As for `CC(C)(CO)CCCNC(=O)NC1(c2cccc(F)c2)CC1`, the “Percent Effect” value is listed as 104.1%.
The same measure for `CN(Cc1nnc(C2CC2)o1)C1CCN(CCCc2cnn(C)c2)C1` (stereo not drawn): 3.532%.

The record behind these values is ChEMBL document CHEMBL3988442, “University of Dundee, Small-Polar-MMV Screening Library” (2021).
